In assay [1] the test system is Plasmodium falciparum Sir2 (PF13_0152, Sir2A). The experiment in a line: Plasmodium falciparum Sir2A binding compounds – biochemical, small-molecule microarray, 635 nm fluorescence, primary screen (AID 1098).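 Further: score merges spot fluorescence intensity with its signal-to-noise ratio.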 Particulars: fluorescence 635 nm, higher = more signal.
Assay [2] in a line: probe aDKK1 binding to arrayed compounds – biochemical, biotinylated probe, 635/667 nm fluorescence, primary screen (AID 1099).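 Further: score merges 667nm spot fluorescence with signal to noise across triplicate slides.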 The conditions noted are these: small-molecule microarray, higher = more signal.
A short description of assay [3]: probe aCHRDL2 binding to arrayed compounds – biochemical, biotinylated probe, 635/667 nm fluorescence, primary screen (AID 1100). Particulars: small-molecule microarray, higher = more signal.
Assay [4] can be described thus: change in splice reporter luminescence, either direction, cell-based, HEK293, spliceosome inhibition project, primary screen (AID 1101).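 Further: HEK293 cells carrying a splicing-competent luciferase reporter gene; test concentration not given here.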 The conditions noted are these: HEK293 splicing luciferase reporter, 24 h, higher = more signal, called active from +8 up or from −8 down. A general note: Reporter assays use an easily measured gene product as a stand-in for the process of interest.

Assay [5] has as its target Fibroblast growth factor 10 (Homo sapiens) (UniProt O15520). The experiment in a line: compounds binding fibroblast growth factor 10 – biochemical, small-molecule microarray, 635 nm fluorescence, primary screen (AID 1102). Particulars: FGF10 binding, fluorescence 635 nm, higher = more signal.
For assay [6], the system named is glycogen synthase kinase-3 (GSK3A per assay name; protocol says GSK3B). The experiment in a line: compounds binding glycogen synthase kinase-3 – biochemical, small-molecule microarray, 635 nm fluorescence, GSK3A, primary screen (AID 1103). Further: the record names both GSK3A and GSK3B. The conditions noted are these: fluorescence 635 nm, higher = more signal.
Assay [7] addresses Epidermal growth factor receptor (Homo sapiens) (UniProt P00533). The experiment in a line: compounds binding epidermal growth factor receptor – biochemical, small-molecule microarray, 635 nm fluorescence, primary screen (AID 1104).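 Further: score merges 667 nm emission intensity with spot signal to noise over triplicate slides.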 Particulars: EGFR binding, higher = more signal.
Assay [8] addresses Follistatin-related protein 3 (Homo sapiens) (UniProt O95633). The experiment in a line: compounds binding follistatin-related protein 3 – biochemical, small-molecule microarray, 635 nm fluorescence, primary screen (AID 1105).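 Further: score merges emission near 667 nm and signal to noise per printed spot across three slides.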 The conditions noted are these: FSTL3 binding, higher = more signal.
The target of assay [9] is Dickkopf-related protein 1 (Homo sapiens) (UniProt O94907). Kind of assay: small molecules binding DKK1 protein – biochemical, small-molecule microarray, 635 nm fluorescence scan, primary screen (AID 1106).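 Further: score merges emission near 667 nm with signal to noise over three replicate slides.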 The conditions noted are these: higher = more signal.
Sequence of Dickkopf-related protein 1 (Homo sapiens) (O94907 whole entry, looked up): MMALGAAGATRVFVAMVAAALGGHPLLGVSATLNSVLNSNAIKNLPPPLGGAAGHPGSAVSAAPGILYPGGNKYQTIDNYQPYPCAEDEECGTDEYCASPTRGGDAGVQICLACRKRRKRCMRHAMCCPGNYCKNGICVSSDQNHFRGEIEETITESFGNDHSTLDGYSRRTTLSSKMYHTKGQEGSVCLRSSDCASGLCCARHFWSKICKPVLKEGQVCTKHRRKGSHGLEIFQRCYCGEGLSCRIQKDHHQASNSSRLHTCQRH
For assay [10], the system named is Inhibin beta A chain (activin A). Kind of assay: small molecules binding activin A – biochemical, small-molecule microarray, 635 nm fluorescence scan, primary screen (AID 1107).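 Further: mouse activin A protein probed at 4.33 µg/mL on printed slides; score merges bound-protein fluorescence near 667 nm with spot signal-to-noise.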 The conditions noted are these: INHBA, higher = more signal.
The test system of assay [11] is Human papillomavirus type 1a protein E7 (residues 44-93). Kind of assay: small molecules binding HPV E7 44-93 – biochemical, small-molecule microarray, residues 44-93, 635 nm fluorescence, primary screen (AID 1108).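 Further: E7 fragment applied at 1 µg/mL in TBST for 1 h at 4 C; score combines spot fluorescence with its signal to noise ratio.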 The conditions noted are these: fluorescence 635 nm, higher = more signal.
A short description of assay [12]: hepatitis C replication reporter changes, two-sided – Huh7 cells, luciferase reporter, HCV replication inhibitor project, primary screen (AID 1109).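 Further: huh7 hepatoma cells harbouring a luciferase neomycin HCV replicon reporter; luciferase luminescence as measure of HCV replicon replication; test concentration not given here.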 Particulars: Huh7 HCV replicon luciferase reporter, 48 h; higher = more signal.
The target of assay [13] is Left-right determination factor 2 (Homo sapiens) (UniProt O00292). Kind of assay: small molecules binding LEFTY2 protein – biochemical, small-molecule microarray, 635 nm fluorescence scan, primary screen (AID 1110). Particulars: higher = more signal.
Sequence of Left-right determination factor 2 (Homo sapiens) (O00292 whole entry, looked up): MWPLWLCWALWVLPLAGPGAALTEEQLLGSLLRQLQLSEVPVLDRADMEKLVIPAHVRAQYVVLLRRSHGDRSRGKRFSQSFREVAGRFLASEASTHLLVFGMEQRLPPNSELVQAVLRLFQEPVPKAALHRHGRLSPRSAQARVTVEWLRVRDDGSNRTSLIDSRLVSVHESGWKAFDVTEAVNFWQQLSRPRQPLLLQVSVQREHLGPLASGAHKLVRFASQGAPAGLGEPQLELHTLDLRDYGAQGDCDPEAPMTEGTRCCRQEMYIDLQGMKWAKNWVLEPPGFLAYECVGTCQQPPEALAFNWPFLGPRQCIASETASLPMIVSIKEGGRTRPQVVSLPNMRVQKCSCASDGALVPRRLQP
For assay [14], the target named is Calmodulin-1 (Homo sapiens) (UniProt P0DP23). Kind of assay: small molecules binding calmodulin-1 with EGTA – biochemical, small-molecule microarray, Cy5-labelled CALM1, profiling panel (AID 1111).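 Further: labelled calmodulin applied in Tris saline Tween buffer holding calcium plus EGTA and DTT.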 Particulars: Cy5-CALM1 binding fluorescence, higher = more signal.
Assay [15] has the same target. The experiment in a line: small molecules binding Ca-loaded calmodulin-1 – biochemical, small-molecule microarray, Cy5-labelled CALM1, plus calcium, artefact control for SMM control-protein annotation, profiling panel (AID 1112).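 Further: score merges spot fluorescence with signal to noise from triplicate slides.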 The conditions noted are these: Cy5-CALM1 binding fluorescence, higher = more signal.
The nature of assay [16]: probe aWnt5a binding to arrayed compounds – biochemical, biotinylated probe, 635/667 nm fluorescence, primary screen (AID 1113).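 Further: score merges 667 nm fluorescence intensity with signal-to-noise per printed feature.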 Particulars: small-molecule microarray, higher = more signal.
Assay [17] in a line: probe aShh binding to arrayed compounds – biochemical, biotinylated probe, 635/667 nm fluorescence, primary screen (AID 1114).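 Further: probe is biotin-labelled aShh protein from a stem cell growth factor screen; measures binding of labelled protein to compounds printed on the slide; score merges feature fluorescence at 667 nm with signal-to-noise.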 Particulars: small-molecule microarray, higher = more signal.
Assay [18] is described as follows: probe aNog binding to arrayed compounds – biochemical, biotinylated probe, 635/667 nm fluorescence, primary screen (AID 1115).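 Further: probe is biotinylated aNog protein used at 0.15 µg/mL for 1 h at 4 C; z-score combines 667 nm fluorescence of each spot with its signal to noise.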 The conditions noted are these: small-molecule microarray, higher = more signal.
For assay [19], the target named is Torsin-1A-interacting protein 1 (Homo sapiens) (UniProt Q5JTV8). Kind of assay: compound microarray binding of lysate hLAP1 – cell lysate, small-molecule microarray, COS7 lysate, 635/667 nm fluorescence, primary screen (AID 1116). The conditions noted are these: 635 nm fluorescence, higher = more signal.
Sequence of Torsin-1A-interacting protein 1 (Homo sapiens) (Q5JTV8 whole entry, looked up): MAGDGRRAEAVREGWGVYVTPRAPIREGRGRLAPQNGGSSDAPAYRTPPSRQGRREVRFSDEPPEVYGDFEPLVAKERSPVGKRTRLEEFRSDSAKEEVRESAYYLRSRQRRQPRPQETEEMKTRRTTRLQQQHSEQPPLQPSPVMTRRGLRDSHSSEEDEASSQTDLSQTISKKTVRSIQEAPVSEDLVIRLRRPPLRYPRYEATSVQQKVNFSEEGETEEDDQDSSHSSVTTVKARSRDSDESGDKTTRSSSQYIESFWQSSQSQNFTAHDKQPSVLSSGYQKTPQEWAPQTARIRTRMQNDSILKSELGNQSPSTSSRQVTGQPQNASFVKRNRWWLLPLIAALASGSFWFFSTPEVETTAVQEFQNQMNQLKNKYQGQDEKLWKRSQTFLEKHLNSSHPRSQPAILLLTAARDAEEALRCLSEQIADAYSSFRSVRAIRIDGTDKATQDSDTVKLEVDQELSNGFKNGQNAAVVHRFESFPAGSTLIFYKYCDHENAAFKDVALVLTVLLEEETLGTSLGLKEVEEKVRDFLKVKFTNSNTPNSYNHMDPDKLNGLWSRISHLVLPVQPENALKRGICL
Assay [20] addresses Alpha-bungarotoxin (Bungarus multicinctus) (UniProt P60615). Kind of assay: compounds binding labelled alpha-BTX control protein – biochemical, small-molecule microarray, Alexa647 label, 635/667 nm fluorescence, artefact control for SMM control protein annotation, profiling panel (AID 1117). The conditions noted are these: alpha-BTX-A647 binding fluorescence, higher = more signal.

SMILES strings stand for the structures. Activity calls are given as the source filed them.

Sequence of Fibroblast growth factor 10 (Homo sapiens) (O15520 whole entry, looked up): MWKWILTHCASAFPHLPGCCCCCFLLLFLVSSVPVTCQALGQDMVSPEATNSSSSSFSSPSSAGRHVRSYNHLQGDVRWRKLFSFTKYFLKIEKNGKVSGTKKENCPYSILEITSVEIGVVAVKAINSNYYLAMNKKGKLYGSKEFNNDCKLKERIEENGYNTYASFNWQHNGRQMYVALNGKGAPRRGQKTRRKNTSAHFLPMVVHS
Sequence of Follistatin-related protein 3 (Homo sapiens) (O95633 whole entry, looked up): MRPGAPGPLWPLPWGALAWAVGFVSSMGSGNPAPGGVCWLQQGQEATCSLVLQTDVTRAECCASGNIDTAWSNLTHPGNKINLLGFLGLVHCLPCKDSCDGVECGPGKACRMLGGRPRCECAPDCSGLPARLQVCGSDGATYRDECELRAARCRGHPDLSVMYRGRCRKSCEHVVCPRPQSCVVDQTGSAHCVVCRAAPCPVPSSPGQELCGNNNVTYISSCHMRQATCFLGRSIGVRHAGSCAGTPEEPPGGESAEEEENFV
Sequence of Epidermal growth factor receptor (Homo sapiens) (P00533 whole entry, looked up): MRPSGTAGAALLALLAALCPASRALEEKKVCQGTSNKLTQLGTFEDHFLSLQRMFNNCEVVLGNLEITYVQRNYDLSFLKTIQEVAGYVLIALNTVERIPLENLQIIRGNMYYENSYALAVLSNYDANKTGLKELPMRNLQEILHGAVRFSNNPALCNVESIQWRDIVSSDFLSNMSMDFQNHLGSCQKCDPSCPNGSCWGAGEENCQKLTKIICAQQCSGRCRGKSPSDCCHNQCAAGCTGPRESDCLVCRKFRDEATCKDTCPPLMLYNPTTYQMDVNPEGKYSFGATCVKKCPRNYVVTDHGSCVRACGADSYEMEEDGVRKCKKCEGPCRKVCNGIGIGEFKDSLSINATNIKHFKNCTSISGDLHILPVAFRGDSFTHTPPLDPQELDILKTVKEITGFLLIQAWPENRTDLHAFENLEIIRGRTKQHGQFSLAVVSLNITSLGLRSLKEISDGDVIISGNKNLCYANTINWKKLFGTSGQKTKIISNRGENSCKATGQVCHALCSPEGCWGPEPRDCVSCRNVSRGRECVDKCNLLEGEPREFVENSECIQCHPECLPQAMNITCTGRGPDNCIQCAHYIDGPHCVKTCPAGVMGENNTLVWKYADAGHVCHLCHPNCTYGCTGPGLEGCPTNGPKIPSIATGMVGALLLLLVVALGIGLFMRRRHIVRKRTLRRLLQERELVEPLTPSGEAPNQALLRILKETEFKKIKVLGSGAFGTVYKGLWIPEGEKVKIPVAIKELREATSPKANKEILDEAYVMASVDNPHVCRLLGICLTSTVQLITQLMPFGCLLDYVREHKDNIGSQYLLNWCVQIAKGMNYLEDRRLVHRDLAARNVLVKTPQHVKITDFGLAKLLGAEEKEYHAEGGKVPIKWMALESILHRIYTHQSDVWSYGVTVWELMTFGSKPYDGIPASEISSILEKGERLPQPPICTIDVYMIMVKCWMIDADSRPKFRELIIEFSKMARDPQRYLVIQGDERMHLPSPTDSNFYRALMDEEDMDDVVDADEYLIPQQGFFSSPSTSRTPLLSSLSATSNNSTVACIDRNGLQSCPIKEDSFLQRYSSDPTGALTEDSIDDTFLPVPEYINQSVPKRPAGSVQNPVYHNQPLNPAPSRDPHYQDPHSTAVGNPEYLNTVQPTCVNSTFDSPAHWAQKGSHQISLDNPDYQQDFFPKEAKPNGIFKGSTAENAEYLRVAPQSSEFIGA
Sequence of Alpha-bungarotoxin (Bungarus multicinctus) (P60615 whole entry, looked up): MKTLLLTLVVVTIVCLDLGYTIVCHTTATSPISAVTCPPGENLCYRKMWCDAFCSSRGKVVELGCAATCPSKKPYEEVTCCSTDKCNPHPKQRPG

On to `Cc1ccc(N2C(=O)c3ccccc3[C@](C)(C(=O)O)[C@@H]2c2ccc(CO)cc2)nc1`, for which the composite z-score is -0.445 in assay [1]; -0.322 in assay [2]; 0.365 in [3]; -0.883 in assay [5]; -1.45 in assay [6]; -2.18 in [7]. Besides, the composite z-score in assay [8] was -1.21; in assay [9], -0.967; in assay [10] it was -0.292; in assay [11], -2.5; in assay [13], -1.64; in assay [14], 0.202. For the same molecule, the composite z-score in [15] is 0.823; in assay [16], -0.304; in assay [17], 0.608; in [18], -0.459; in assay [19], -0.415; in assay [20], -0.666. The values for the z-score in [4] and in assay [12] were 0.763 (inactive) and 0.0767, respectively.

As to `O=C1OCCC=C[C@H]2OC34C=CCN(Cc5ccccc5)C(=O)[C@H]3N(CCO)C(=O)[C@@H]4C12` (stereo not given in full), the composite z-score in [1] was -0.37; in [2] it was -0.273; in assay [3] it was 0.0184; in assay [5], -0.835; in assay [6], -0.958; in assay [7], -0.844. For the same molecule, the composite z-score was -0.376 in assay [8]; -0.46 in assay [9]; 1.02 in [10]; -0.936 in [11]; -0.591 in [13]; -0.675 in assay [14]. The composite z-score in [15] is 0.681; in assay [16], -0.248; in assay [17], -0.276; in [18] it was -0.224; in assay [19] it was -0.18; in assay [20], -2.01. For the same molecule, the z-score in assay [4] was -2.82 (inactive); in [12], -1.23.

For `C=C(COC)/C(=C/C[C@H](OC(C)=O)c1ccc(OCCO)cc1)c1cnc2ccccc2c1`, the composite z-score was -0.407 in assay [1]; 0.231 in [2]; -0.146 in [3]; 0.741 in assay [5]; 0.844 in assay [6]; 0.716 in [7]. Further, the composite z-score in assay [8] worked out at 1.46; in [9] it was 0.766; in [10], 1.8; in assay [11] it was 0.5; in assay [13], 0.523; in [14], 0.339. Besides, the composite z-score in assay [15] was 0.214; in assay [16], -0.001; in [17], 0.261; in assay [18], 0.0107; in assay [19], 0.458; in [20] it was 1.56. Besides, the z-score in assay [4] is -1.48 (inactive); in assay [12], -0.773.

As to `CCCC=C(CCC)[C@@H](NS(=O)(=O)c1ccc(C(F)(F)F)cc1)c1ccc(-c2ccccc2)cc1`, the composite z-score in assay [1] is 0.163; in assay [2], 0.888; in assay [3], 0.83; in assay [5], 1.13; in assay [6], 0.72; in [7] it was 0.201. For the same molecule, the composite z-score was 0.38 in assay [8]; -0.112 in [9]; 0.835 in assay [10]; 1.32 in assay [11]; 0.34 in assay [13]; 1.06 in assay [14]. Further, the composite z-score was determined as 0.878 in assay [15]; 0.145 in assay [16]; 0.217 in assay [17]; 0.157 in assay [18]; 0.0541 in assay [19]; 0.709 in [20]. For the same molecule, the figures for the z-score in assay [4] and in [12] were -1.69 (inactive) and -1.08, respectively.

With `COc1cccc([C@@H]2[C@@H](C)CC[C@H]3C(=O)N4[C@H](c5cccc(OC)c5)[C@@H](C)CC[C@H]4C(=O)N23)c1`, the composite z-score in assay [1] is 0.168; in assay [2], -0.271; in [3] it was -0.521; in [5] it was 0.614; in [6], 0.802; in assay [7], 0.518. Further, the composite z-score is 0.75 in assay [8]; 0.558 in [9]; -0.185 in [10]; 0.27 in assay [11]; 0.767 in [13]; -0.2 in assay [14]. Also, the composite z-score was -0.781 in assay [15]; -0.0853 in assay [16]; -0.2 in assay [17]; -0.0611 in assay [18]; 0.37 in [19]; 0.452 in assay [20]. Besides, the z-score is -1.59 (inactive) in [4] and 0.533 in [12].

The record behind these values is PubChem BioAssay.
